Sampled rows, rich in hits. Any-hit rate of the full collection: about 1.5%.
GASC-1 inh: inhibitors of GASC-1 histone demethylase, primary screen, biochemical, fluorescence, DELFIA europium | inhibition, % at 2.35 µM | GST-JMJD2C(1-420) H3K9me3 demethylation | 330,000 tested, 0.069% active;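 active = more than half of a compound's replicate wells show inhibition beyond 50%, single wells judged on their own value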;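 note: signal counts dimethyl H3K9 product captured on neutravidin plate; 0% = median of DMSO wells and 100% = 0.3 times that DMSO median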
Target sequence (Q9H3R0 1-420 limits assumed): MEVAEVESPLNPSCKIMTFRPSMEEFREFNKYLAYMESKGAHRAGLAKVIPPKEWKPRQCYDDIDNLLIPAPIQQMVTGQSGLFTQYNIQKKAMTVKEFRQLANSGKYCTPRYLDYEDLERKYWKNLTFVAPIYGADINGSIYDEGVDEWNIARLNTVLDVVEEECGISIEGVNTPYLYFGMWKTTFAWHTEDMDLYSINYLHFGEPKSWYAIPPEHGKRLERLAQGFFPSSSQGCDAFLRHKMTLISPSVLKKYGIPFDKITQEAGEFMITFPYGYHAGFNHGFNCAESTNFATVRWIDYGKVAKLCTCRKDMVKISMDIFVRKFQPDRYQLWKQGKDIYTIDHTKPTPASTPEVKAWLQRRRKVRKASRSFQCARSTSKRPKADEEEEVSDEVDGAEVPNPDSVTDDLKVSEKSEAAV
Efflux pump inh: inhibitors of Candida efflux pumps in yeast, primary screen, S. cerevisiae, Nile Red, multiplex; S. cerevisiae Candida pump triplex; AID 485275, 2010; inhibition, % at 10 µM; 330,000 tested, 0.44% active;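 active = plate passing quality check with inhibition over a set limit, or well fluorescence over plate mean plus 4 SD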;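 note: Nile Red retained in pooled yeast measured as flow cytometry median fluorescence; 0% = buffer negative control and 100% = Enniatin B positive control; higher means more Nile Red kept so more efflux inhibition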
NALP3 yeast inh: NALP3 inflammasome inhibitors in reconstituted yeast, primary screen, luminescence, uHTS; Yeast reconstituted NLRP3/ASC/caspase-1, beta-gal luminescence, 24 h; inhibition, % at 10 µM; 330,000 tested, 0.39% active; AID 2825, 2010;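 active = inhibition of 50% or more; inactive = inhibition below 50%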;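 note: plate controls were induced DMSO wells for no effect and uninduced yeast grown without galactose for full effect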
PolyA inh: polyadenylation inhibitors in yeast reporter cells, primary screen, luminescence, S. cerevisiae; S. cerevisiae SKY197-pL101 polyadenylation reporter, beta-gal luminescence; efflux-impaired pdr1/pdr3 knockout yeast; score 100 = 6 SD above DMSO; activity score, % at 12 µM; 300,000 tested, 0.02% active; AID 1875, 2009;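 active = lowest replicate activity score at least 50, where 100 means six control SD above control mean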;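 note: yeast exposed to compound for 9 h at 30 °C; higher score means more reporter readthrough which indicates perturbed polyadenylation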
HDAC3 inh: HDAC3 deacetylase inhibitors, primary screen, biochemical, fluorescence, cell-free homogeneous; inhibition, % at 8.3 µM; recombinant HDAC3, fluorogenic peptide/trypsin coupled; Histone deacetylase 3 (Homo sapiens), O15379; 320,000 tested, 0.15% active; in the data active = inhibition above about 26%, passing the limit was not always enough
NALP1 inh: NALP1 inflammasome inhibitors in reconstituted yeast, colorimetric, S. cerevisiae, triplicate retest; S. cerevisiae NALP1/ASC/caspase-1 growth, X-gal OD620, 72 h; 280,000 tested, 0.61% active; inhibition, % at 10 µM; AID 2071, 2009; in the data active = inhibition mostly above about 24%, no sharp cut-off; inactive = mostly below about 32%
Numbers without * were called inactive; ? = inconclusive; · = not tested or not shown.

SMILES	GASC-1 inh	Efflux pump inh	NALP3 yeast inh	PolyA inh	HDAC3 inh	NALP1 inh
O=Cc1cn(-c2ccccc2)nc1-c1ccncc1	2.1	-0.1	2.2	-5.5	3.8	8.9
OC(COc1ccc2ccccc2c1Br)Cn1cnc(-c2ccccc2)c1 (centres undefined)	60.6*	0.1	10.9	-20.1	-7.9	27.9
NC(=O)c1ccc(NC(=O)CCN=C2NS(=O)(=O)c3ccccc32)cc1	5.3	0.0	-1.3	-6.4	-1.8	·
CCOc1cc(C2C3=C(CC(C)(C)CC3=O)Nc3n[nH]c(C)c32)ccc1O (centres undefined)	6.8	-0.1	10.9	7.7	5.1	13.1
Cc1ccc(-n2c(=O)c(C#N)cc3c(=O)n4cccc(C)c4nc32)cc1	12.6	0.2	13.2	-10.8	-30.4	37.0*
Cc1[nH]n(-c2ccccc2)c(=S)c1C=Nc1cccc([N+](=O)[O-])c1	13.1	-0.1	21.6	-18.8	55.0*	-3.5
CCOC(=O)C1(Cc2ccccc2)CCCN(C(=O)c2ccc(-n3ccnc3)cc2)C1 (centres undefined)	13.2	0.0	7.8	-5.1	-4.5	4.2
CCOc1cccc(C(=O)Nc2ccc(N(CC)CC)cc2)c1	-1.5	0.2	29.0	-12.5	10.3	5.7
O=C(c1ccco1)N1CCN(C(=O)c2cccc3c2C(=O)N(Cc2cccnc2)C3)CC1	-28.3	0.0	8.8	7.4	-0.9	35.8*
CCC1=C(OC(=O)N(CC)CC)N2C(=O)OC(=NCC3CC3)[C@]2(Cc2ccccc2)[C@H]2C1=CC[C@H]1C(=O)N(c3ccccc3)C(=O)[C@H]12	0.2	3.8*	20.1	-12.8	13.5	·
Cc1ccc(CNC(=O)CSc2ncn[nH]2)cc1	7.5	0.5	14.9	-10.5	-1.6	14.2
Cc1ccsc1C(=O)OCC(=O)N1CC(C)CC(C)C1 (centres undefined)	0.1	0.0	6.4	·	3.6	·
Cc1ccc(S(=O)(=O)Cc2cc(F)c([N+](=O)[O-])cc2[N+](=O)[O-])cc1	-6.4	-0.1	14.6	-7.0	2.2	47.3*
O=C(CCCN1C(=O)C2CC=CCC2C1=O)Nc1cccc(F)c1 (centres undefined)	-41.3	0.0	0.2	-5.7	-2.5	6.0
N=c1c2c(ncn1Cc1ccco1)Oc1c(ccc3ccccc13)C2c1ccccc1 (centres undefined)	14.5	0.1	20.6	-16.0	15.7	62.8*
CC(C)(C)c1cc(CN2CCCC(O)C2)c(O)c(C(C)(C)C)c1 (centres undefined)	-30.1	0.0	7.4	21.8	36.4*	-6.6
COCCNC(=O)c1c[nH]c2ccc(S(=O)(=O)N(C)c3ccc(C)c(C)c3)cc2c1=O	-5.9	0.0	13.1	6.6	6.2	-10.1
COc1ccc(OC)c(Nc2nc(-c3ccncc3)nc3ccccc23)c1	-8.4	-0.1	0.9	-1.0	-2.6	13.1
CC(=O)c1cc(F)c(N2CCOCC2)cc1C	·	-0.1	26.6	18.3	-2.9	43.7*
CC(=O)Nc1ccc(OC(=O)c2ccco2)cc1	95.3	-0.1	16.3	-10.1	5.8	1.2
O=c1[nH]c2cc3c(cc2cc1CN(Cc1ccccc1)Cc1nnnn1Cc1ccco1)OCCO3	15.4	·	·	16.5	·	-4.8
COc1ccc(NC(=S)N2CCN(S(=O)(=O)c3ccccc3)CC2)cc1	10.2	-0.1	13.9	·	0.2	-6.4
COc1ccc(/C=C2\N=C(C)OC2=O)cc1[N+](=O)[O-]	0.6	-0.2	2.2	19.5	13.1	39.1*
O=C(NCc1ccco1)c1cccs1	6.8	0.0	7.9	6.5	-3.2	28.9*
CC1CCc2c(C(=O)Nc3ccccn3)csc2C1 (centres undefined)	-1.9	0.1	27.6	12.2	?	·
SMILES	GASC-1 inh	Efflux pump inh	NALP3 yeast inh	PolyA inh	HDAC3 inh	NALP1 inh
CCC(C)c1ccccc1NC(=O)CN1CCN(C/C=C/c2ccccc2)CC1 (centres undefined)	13.6	0.1	15.5	8.0	6.7	53.2*
O=C1C=C(NCc2ccc3c(c2)OCO3)CC(c2ccccc2)C1 (centres undefined)	60.5*	0.1	11.4	2.0	-3.0	-0.5
CCOC(=O)C1=C(CS(=O)(=O)c2ccccc2)NC(=O)NC1c1cccc(OC)c1 (centres undefined)	-7.9	-0.1	4.8	9.5	-1.4	-7.2
COc1ccc2cc(C(=O)NCc3ccccc3CN3CCCC3)ccc2c1	-13.2	-0.1	19.2	·	-32.0	·
Cc1nnc(SCc2nc3ccccc3[nH]2)s1	30.4	-0.1	1.4	13.5	-2.0	-1.3
c1ccc(CSc2nc3ncccn3n2)cc1	-0.8	-0.1	27.4	·	-5.6	·
CCc1ccc(C(=O)NNc2ccc(F)cc2)cc1	1.2	-0.1	16.4	-10.2	-0.2	-1.2
CC(C)NC(=O)c1cc2cc([N+](=O)[O-])ccc2s1	9.7	0.2	22.4	-21.6	-5.0	4.2
O=C(Nc1nc(-c2ccccn2)cs1)c1ccc(Cl)s1	2.1	0.2	-0.9	14.2	-3.7	97.7*
CC(C)C(C(=O)Nc1nccs1)N1C(=O)c2ccccc2C1=O (centres undefined)	-2.5	0.1	11.8	8.4	1.2	28.5*
CN(C)CCOc1ccc(-c2c(-c3ccsc3)sc3ccccc23)cc1	-7.4	0.0	47.9	·	9.9	·
Cc1cc(N2CCCCC2)nc2ccc(NC(=O)c3ccc(Br)o3)cc12	1.0	0.4	25.7	-12.8	0.2	12.2
CCCOC(=O)c1ccc(NC(=O)c2ccc(Br)o2)cc1	13.0	0.9	39.6	-13.0	3.9	61.3*
CC[C@]12c3[nH]c4ccc(OC)cc4c3CCN1C(=O)C(CC(=O)NCCCN(C)C)C[C@@H]2C(=O)N1CCN(C(=O)c2ccco2)CC1 (some centres undefined)	·	-0.1	·	·	·	·
O=C(Nc1cccc(Cl)c1)c1ccc(=O)[nH]n1	-2.3	0.0	8.7	6.5	3.7	20.7
COc1ccc(C(=O)n2nc(C#N)c(C#N)c2N)cc1	8.2	-0.1	17.6	-8.3	-6.3	37.0*
N#C/C(=N\Nc1ccc(F)cc1)C(=O)C1CC1	-17.0	0.1	3.7	-4.6	8.4	·
COC(=O)c1ccccc1NC(=O)C/C(C)=N/NC(=O)CC#N	5.1	-0.1	26.0	0.2	6.2	33.6*
Cc1ccc(-n2c(Cc3cccs3)nnc2SCC(=O)Nc2ccc(S(N)(=O)=O)cc2)cc1	-3.7	0.1	0.6	10.8	-4.8	-5.1
NC(=O)CN1CCOCCOCCN(CC(N)=O)CCOCC1	-2.2	-0.1	-0.5	5.1	-0.2	38.8*
O=C(CCN1C(=O)/C(=C\c2ccccc2Cl)SC1=S)N1CCN(c2ccccc2)CC1	4.9	0.1	23.4	16.4	0.2	28.9*
COCCCN1Cc2cccc(C(=O)O)c2C1=O	7.9	0.0	11.6	7.9	1.2	37.7*
Cc1cc(C)c(S(=O)(=O)/N=C2/C=C(Sc3ncn[nH]3)C(=O)c3ccccc32)cc1C	29.0	-0.1	·	·	40.3*	30.6
CC1(C)NC(=O)N(CCSc2ccc(Cl)cc2)C1=O	2.9	0.0	20.1	4.4	1.3	30.2*
COc1ccc(CCNC(=O)c2cccc(-n3cnnn3)c2)cc1	3.0	0.2	0.8	·	-7.3	·

Assay outcomes (PubChem BioAssay)
